From PubChem
Most compounds without a hit are left out; they make up all but 7.3% or so of the library.
Tau fluor cs: Counterscreen qHTS for Inhibitors of Tau Fibril Formation, Fluorescence Polarization. tau K18 P301L Alexa594 fluorescence, heparin fibrillization. Potency, µM (highest dose often 57.7 µM). 0.93% of 280,000 active. AID 1463, 2008; further: nearly all actives have a fitted effect of over 55% in size
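Human K18 P301L tau (15 uM unlabeled plus 0.24 uM Alexa 594-labeled, final) in 100 mM sodium acetate pH 7 was mixed with compound and 20 uM heparin and incubated 6 hr at 37 C.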
Tau FP inhib: qHTS for Inhibitors of Tau Fibril Formation, Fluorescence Polarization | Microtubule-associated protein tau (Homo sapiens), P10636 | 0.39% of 280,000 active | Potency, µM (top dose mostly 57.7 µM), hits mostly inhibitors | K18 P301L tau heparin fibrillization, Alexa594 FP, 6 h; further: nearly all actives have a fitted effect of over 55% in size
Target sequence (P10636 561-689 P618L limits assumed): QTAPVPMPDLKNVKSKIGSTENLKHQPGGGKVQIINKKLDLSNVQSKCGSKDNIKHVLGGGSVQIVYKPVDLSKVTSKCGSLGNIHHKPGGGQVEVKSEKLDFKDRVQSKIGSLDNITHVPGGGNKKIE
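Compound effects on tau fibrillization are measured by Alexa 594 fluorescence polarization (ex 555, em 632 nm). K18 P301L tau is used at 15 uM with 0.24 uM labeled tracer, and 20 uM heparin induces aggregation over 6 hr at 37 C.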
Tau fibril ThT: qHTS for Inhibitors of Tau Fibril Formation, Thioflavin T Binding. Microtubule-associated protein tau (Homo sapiens), P10636. recombinant tau K18 P301L, heparin-induced fibrillization, ThT fluorescence. Potency, µM (highest dose often 57.4 µM), usual class: inhibitors. 2.1% of 270,000 active. AID 1460, 2008; further: nearly all actives have a fitted effect of over 55% in size
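Using a mix of unlabeled (15 uM) and Alexa 594-labeled (0.24 uM) tau K18 P301L, heparin-triggered fibrillization over 6 hr at 37 C was scored by ThT fluorescence.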
VP16 counter: VP16 counterscreen qHTS for inhibitors of ROR gamma transcriptional activity; 3.5% of 310,000 active; Potency, µM (highest dose often 53.6 µM), actives largely listed as inhibitors; Drosophila S2 Gal4-VP16 UAS-luciferase, luminescence, 20 h;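 further: Gal4-VP16 expression switched on by copper sulfate through the metallothionein promoter; nearly all actives have a fitted effect of over 50% in size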
RORg inh: qHTS for inhibitors of ROR gamma transcriptional activity | Drosophila S2 Gal4-RORgamma UAS-luciferase reporter, 20 h | Potency, µM (titrated, usually from 53.6 µM), actives largely listed as inhibitors | 5.4% of 310,000 active | AID 2551, 2010; further: nearly all actives have a fitted effect of over 60% in size
Target sequence (P51450 whole entry, looked up, the tested form may be a part): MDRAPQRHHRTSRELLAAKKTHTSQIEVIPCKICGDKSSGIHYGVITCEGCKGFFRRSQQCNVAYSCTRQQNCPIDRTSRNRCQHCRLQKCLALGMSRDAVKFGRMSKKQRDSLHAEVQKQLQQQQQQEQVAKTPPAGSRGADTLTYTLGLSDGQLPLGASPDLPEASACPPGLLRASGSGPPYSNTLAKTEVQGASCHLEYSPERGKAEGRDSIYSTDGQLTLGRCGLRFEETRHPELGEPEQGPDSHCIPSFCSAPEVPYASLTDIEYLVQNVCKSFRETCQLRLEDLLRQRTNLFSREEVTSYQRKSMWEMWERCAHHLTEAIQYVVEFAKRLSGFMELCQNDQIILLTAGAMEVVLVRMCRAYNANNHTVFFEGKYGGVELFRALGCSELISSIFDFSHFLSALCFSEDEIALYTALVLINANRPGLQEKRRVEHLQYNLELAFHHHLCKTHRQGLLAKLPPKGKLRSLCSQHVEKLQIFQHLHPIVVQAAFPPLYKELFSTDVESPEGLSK
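Luciferase reporter read in Schneider cells carrying Gal4-RORγ (mouse) and UAS-Photinus luciferase; cells given compound 1 h before 700 uM copper sulfate induction, then incubated 20 h at ambient temperature.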
Numbers stand for hits; - = inactive; ? = inconclusive; . = no result given; ! = not confirmed by another sample; [ ] = dose if it differs, or a comment. The call rests on the fitted dose curve; in most records, active means well fitted curve in the direction sought with a large enough effect; inconclusive means small, poorly fitted or top-dose-only effect, or another doubt; inactive means no such curve, though single readings can be large; an effect the other way counts as inactive or inconclusive.

SMILES	Tau fluor cs	Tau FP inhib	Tau fibril ThT	VP16 counter	RORg inh
CCC(=O)Nc1cccc(NC(=S)NC(=O)c2ccc(Cl)cc2Cl)c1	-	-	-	?	?
Cc1cc(C)cc(NC(=O)C2CCN(S(=O)(=O)c3ccc4c(c3)NC(=O)C(C)S4)CC2)c1 (centres undefined)	.	.	.	-	-
O=C(Nc1ccc(NC(=O)C2CC2)nc1)c1cnccn1	-	-	-	-	-
CCOC(=O)c1ccc(NC(=O)c2nc[nH]c2C(=O)NCC(=O)OC(C)(C)C)cc1	?	?	?	15.8µM	7.08µM
COc1ccccc1-c1cc2nc(C)c(CCC(=O)NCCc3ccc(SC)cc3)c(C)n2n1	-	-	-	.	.
CC1(C)OC(c2ccccc2)=C/C(=C/C=Nc2ccccc2)O1	-	-	?	-	-
CC(=O)CSc1nsc(SCC(C)=O)c1C#N	-	?	16µM	?	?
c1ccc(Nc2nc(N3CCOCC3)nc(N3CCOCC3)n2)cc1	-	-	-	-	-
CC1=NN(c2ccccc2)C(=O)/C1=C/c1c(O)n(-c2ccc(F)cc2)[nH]c1=O	13µM[quencher]	-	4.5µM	-	-
C(=N\Nc1nc(-c2ccccc2)cs1)/c1cccs1	12.6µM[quencher]	-	14.1µM	-	-
Cc1nc(N/N=C\c2ccc3c(c2)OCO3)sc1C	.	.	.	?	-[1.91 µM]
COC(=O)/C(=C(O)\C=C\c1ccccc1[N+](=O)[O-])c1nc2ccccc2[nH]1	.	.	.	?	7.94µM
N/C(Cc1ccc(Cl)cc1Cl)=N\OC(=O)c1ccccc1	-	-	-	-	12.6µM
Cn1nnnc1SC1CC(=O)N(c2ccccc2)C1=O (centres undefined)	-	-	?	?	7.94µM
Cn1c(=O)c(-c2cccs2)nc2cnc(N3CCNCC3)nc21	.	.	.	-	-
CCCCC/C=C/C=C1/C(=O)C=C[C@@H]1C/C=C\CCCC(=O)O	-	?	16µM!	-	-
O=C1N=C(N2CCOCC2)S/C1=C/c1cc2c(cc1[N+](=O)[O-])OCO2	?	?	17.8µM	-	-
Cc1cc(Br)c(NC(=O)CN2CCCC2)c(Br)c1	.	.	.	-	-
CCOC(=O)N1CCN(C(=O)CCCCCn2c(=S)[nH]c3ccsc3c2=O)CC1	-	-	?	?	11µM
CCOC(=O)Cn1c(=O)n(C2CCCCC2)c2nc(-c3cccc(C)c3)nc(C(N)=O)c21	-	-	-	.	.
O=C(O)c1cccc(NC(=S)N/N=C/c2ccccc2OCc2ccc(Br)cc2)c1	-	-	?	-	13µM
O=C(c1ccc(S(=O)(=O)c2cccc(Cl)c2)c([N+](=O)[O-])c1)N1CCN(Cc2ccccc2)CC1	?	?	?	25µM	?
CCC1(C)Cc2c(sc3nc(SC)nc(NCCN(C)C)c23)CO1 (centres undefined)	-	-	-	-[0.365 µM]	-
CCN(CC)CCN(C)Cc1nc(C(c2ccccc2)c2ccccc2)no1	.	.	.	-	-
CCOC(=O)N1CCN(C2=C(NS(=O)(=O)c3ccc(NC(C)=O)cc3)C(=O)c3ccccc3C2=O)CC1	.	.	.	-	-
SMILES	Tau fluor cs	Tau FP inhib	Tau fibril ThT	VP16 counter	RORg inh
Cc1ccn2c(c1)nc(=O)c1cc(S(=O)(=O)N3CCCCC3)ccc12	-	-	-	-	-
C[C@H](NC(=O)c1nc[nH]c1C(=O)N1CCN(c2ccccc2)CC1)C(=O)OCc1ccccc1	.	.	.	-	?
COc1cccc(NC(=S)NCCN2CCOCC2)c1	-	-	-	-	-
FC(F)(F)c1ccccc1-c1ccc2ncnc(NC3CC3)c2c1	.	.	.	?	-
CC(C)C[C@@H](CC(=O)N[C@@H](CCCN)CC(=O)N[C@@H]1CCCC[C@H]1C(=O)N[C@H](CC(=O)N[C@@H](CCC(=O)O)CC(=O)O)CC(C)C)NC(=O)[C@@H]1CCCC[C@H]1N	-	-	-	-	-
CCC1CN(C(=O)N2CCC(C(=O)NCCc3ccc(Cl)cc3)CC2)c2ccccc2O1 (centres undefined)	5µM[quencher]	-	-	.	.
O=C(CSc1nc2ccccc2c(=O)n1CCCN1CCOCC1)NC12CC3CC(CC(C3)C1)C2	-	-	-	-	14µM
CCOC(=O)CSc1nsc(SCC(=O)OCC)c1C#N	-	-	?	-	-
CN(C)S(=O)(=O)c1cccc(NC(=S)N2CCc3ccccc32)c1	?	-	-	?	14µM
Cc1csc(NC(=O)c2ccco2)n1	-	-	-	.	-[0.365 µM]
COc1ccc2c(c1)c1ncn(CCN3CCCC3)c(=O)c1n2C	-	-	-	-	?
CCCC(=O)NC(c1ccc2c(c1)OCO2)c1cc(Cl)c2cccnc2c1O (centres undefined)	-	-	-	1.3µM	1.4µM
Cc1nc(NC(=O)c2ccccc2)sc1-c1csc(NCc2ccco2)n1	?	-	?	?	20µM
CC(C)(C)c1ccc(/C=N/NC(=S)NCc2ccccc2)cc1	-	?	-	1.1µM	0.79µM
Nc1ncc(Br)cc1S(=O)(=O)Nc1cc(C(F)(F)F)cc(C(F)(F)F)c1	.	.	.	22.4µM	-
O=C(c1ccc(F)cc1)N1CCC(c2nc3ccccc3s2)CC1	-	-	-	.	.
C/C(=N\NC(=O)c1ccc(O)cc1O)c1cccnc1	.	.	.	?	5.6µM
COc1ccc(C(=O)Nc2nnc(SCc3cc(=O)c4cccc(F)c4[nH]3)s2)cc1	-	-	-	.	.
O=[N+]([O-])c1cccc(-c2csc(N/N=C/c3cccc(O)c3)n2)c1	7.94µM[quencher]	-	6.31µM	-	-
Cc1cc(C)c(NC(=S)NCCCSC2CCCCC2)c(C)c1	-	-	-	?	2µM
CC1=C(C)C(c2ccccc2)NC(=S)N1 (centres undefined)	-	-	-	-	5µM
CCN(c1cccc(C)c1)S(=O)(=O)c1cc(CN2C(=O)c3cccnc3C2=O)ccc1OC	.	.	.	-	-
CCN1C/C(=C/c2ccc(OC)c(O)c2)C(=O)/C(=C/c2ccc(OC)c(O)c2)C1	-	?	14.1µM	?	6.31µM
CCOc1ccc(NC(=S)NC(=O)/C=C/c2ccc(C)cc2)c([N+](=O)[O-])c1	-	-	-	-	-
